Source: PubChem
The list is a sample of the results.
aSyn 5UTR act: Activators via SNCA 5'UTR binding, MLPCN; alpha-synuclein 5'UTR reporter, activators screen; activity score, % (tested at 7.5 µM), hits read low; 300,000 tested, 7.1% active; in the data active = activity score below about -60%
The depositor's hits bear a star; ! = not active in a repeat.

SMILES	aSyn 5UTR act
CCCC(=O)Nc1ccc(-c2nc3cc(C)c(C)cc3o2)cc1	-110.4*
CCCCNc1ncnc2c1cnn2-c1ccc(Cl)cc1	-137.3*
COc1cccc(-c2nc(-c3ccccn3)no2)c1	104.1
Cc1ccccc1SCCNC(=O)CCc1ccccc1	-64.3*
C/C(=C\c1ccccc1)C(=O)Nc1nccs1	-120.5*
Cn1c(=O)c(C(=O)NC2CCCCCCC2)c(O)c2ccccc21	-166.3*
Cc1ccccc1-c1nc(-c2cccnc2)no1	-226.6*
CN(CCc1cnn(C)c1)Cc1cn[nH]c1-c1ccc(-c2ccccc2)cc1	-84.2*
Cc1ccc(C(=O)Nc2cccc(C(=O)O)c2)cc1	86.9
COCCNc1c(-c2ccc(O)cc2)nc2ccc(Cl)cn12	-69.0*
c1ccc(-n2nc3c(ccc4cnnc43)[nH]2)cc1	-128.7*
O=C(O)c1cccc(S(=O)(=O)Nc2ccccc2C(=O)NCCc2ccccc2)c1	-63.6*
Cc1nc2ccc(NC(=O)c3ccc([N+](=O)[O-])cc3)cc2[nH]1	-106.0*
Fc1ccc(N/N=C/c2ccc(N3CCOCC3)cc2)c(F)c1	-207.5*
Cc1cc(N2CCOCC2)nc2ccc(NC(=O)CCC(=O)N3CCCC(C)C3)cc12 (stereo not drawn)	-86.5*
COCCNc1nc2sc3c(c2c(=O)n1Cc1ccco1)CCCCC3	-72.2*
CC(=O)Cn1ncc(Br)c(Br)c1=O	-87.4*
O=C(O)c1cccc(N/N=C/c2ccc(OC(F)(F)F)cc2)c1	64.3
CCC(=O)c1ccc(OC(=O)N2CCOCC2)cc1	-69.6*
O=C(Nc1ccc(F)cc1F)c1ccc2nc(N3CCOCC3)sc2c1	-62.5*
C/C(Cn1nnc([N+](=O)[O-])n1)=N\NC(=O)c1ccccc1	-72.6*
CC(C)Oc1ccc(CSc2ncn[nH]2)cc1	-83.8*
CC1CCc2sc(NC(=S)NC(=O)c3ccccc3)c(C#N)c2C1 (stereo not drawn)	-141.2*
Cc1nc2nc(NC(=O)c3ccco3)nn2c(C)c1Cl	-94.5*
COc1cc2cc(-c3ccc(O)cc3O)nc(C)c2cc1OC	-115.9*
SMILES	aSyn 5UTR act
O=C1CC(/C=C/c2ccccc2)=Nc2ccccc2N1	-252.2*
O=C(CSC1=NCCS1)N1CCc2ccccc21	-197.6*
COc1cccc(C(=O)Nc2ccc3[nH]c(=O)[nH]c3c2)c1OC	67.8
COc1ccc2cc(S(=O)(=O)c3ccccc3)c(=O)oc2c1	-75.0*
COc1ccc(C)cc1Nc1nc(N)c2ccccc2n1	-101.7*
COc1nc(NCc2ccco2)nc(NC2CCCCC2)n1	-94.2*
C/C(=C\C(=O)c1ccccc1)Nc1ccc2c(c1)OCO2	-115.0*
CN(C)/C=C(\C#N)C(=O)Nc1ccccc1	-73.5*
c1ccc2[nH]c(CSc3nccs3)nc2c1	-79.2*
COc1ccc(/C=C2\SC(=O)N(CCNC(=O)Cn3cnnn3)C2=O)cc1	-186.6*
CCn1cnc2cc(NCc3ccc(OC)cc3)ccc21	-100.7*
CC(=O)c1ccc(OCc2ncc(C(F)(F)F)cc2Cl)cc1	-81.0*
CCc1cc2c(Sc3nc4ccccc4s3)ncnc2s1	59.9
Cc1[nH]c2ccccc2c1C(=O)CN1C(=O)NC2(CC(C)CC(C)(C)C2)C1=O (stereo not drawn)	56.6
O=C(NCCCCCCNC(=O)c1ccc(Br)s1)c1ccc(Br)s1	-108.3*
C(=N\Nc1nncc2ccccc12)/c1ccccn1	97.8
Cc1ccc(S(=O)(=O)/N=C(/NC(=S)Nc2ccccc2)c2ccccc2)cc1	-126.4*
COc1ccc(-c2csc(NCc3ccco3)n2)cc1C	-194.9*
Cc1cc(C(=O)NCCC2=CCCCC2)no1	-81.2*
CC(=O)Nc1ccc2nc(NC(=O)COc3ccccc3)sc2c1	-64.4*
Fc1ccc(-c2nnsc2Sc2ccccn2)cc1	-84.5*
Cc1[nH]n(C(N)=S)c(=O)c1N=Nc1ccc2ccccc2c1	-146.7*
COc1cccc(NC(=O)c2c(C)nn(-c3ccccc3)c2Cl)c1	-137.2*
COc1ccc(NC(=O)c2sccc2C)c([N+](=O)[O-])c1	-184.2*
O=c1c(-c2ccc([N+](=O)[O-])cc2)coc2c(O)c(O)ccc12	-90.9*
SMILES	aSyn 5UTR act
CCOc1ccc(NCC(=O)N/N=C/C=C/c2ccccc2)cc1	-84.4*
O=c1c2ccccc2ncn1-c1ccc(Cl)cc1	-103.0*!
CCc1cc(C(=O)COc2ccc(F)cc2)c(O)cc1O	-104.4*
COc1ccc(-c2csc(=Nc3ccccc3)n2CCO)cc1	-100.0*
C=CCNC(=O)c1ccc(-c2cccc([N+](=O)[O-])c2)o1	-115.3*
CCOC(=O)C1(Cc2ccc(OC)cc2)CCN(C(=O)c2ccc3[nH]ccc3c2)CC1	-127.1*
CCOc1ccc(C(=O)NC(=S)Nc2cccc(S(=O)(=O)NC3=NCCC3)c2)cc1	110.8
C/C(=N/Nc1ccccc1C(=O)O)c1cccs1	-88.7*
CCCc1ccc2oc(C(=O)N(C)Cc3nccs3)c(C)c2c1	-148.8*
CCCC(=O)Nc1ccc2oc(-c3cncc(Br)c3)nc2c1	-94.1*
O=C(NCC1CCCO1)c1cc2c(s1)CCC2 (stereo not drawn)	-122.3*
Cc1cc(N2CCCC2)nc(SCC(=O)c2ccccc2)n1	-88.5*
Cc1cc(C)n2nc(C(=O)Nc3ccc4c(c3)OCO4)cc2n1	-84.3*
COc1ccc(NC(=O)Nc2ccc3oc(C)nc3c2)cc1	-163.5*
Cc1ccc2nc(-c3ccc(NC(=O)CN4CCN(c5ccccn5)CC4)cc3)sc2c1	-145.8*
Cn1c(O)c(N=NC(=O)c2ccccc2O)c2ccccc21	-103.5*
COc1cc(/C=C(/C(=O)c2cccs2)c2nc3ccccc3[nH]2)cc(OC)c1O	-224.4*
Cc1cc(Cl)cc2sc(NC(=O)c3ccco3)nc12	-122.7*
CCOC(=O)c1c(C)c(C(=O)O)n(C)c1C	32.2
c1ccc(CCCc2nc(-c3ccccn3)no2)cc1	-70.0*
Nc1c(C(=O)Nc2ccc3c(c2)OCCO3)nnn1Cc1ccc(Cl)cc1	-212.0*
c1ccc(CSc2ccc(-c3ccc4c(c3)OCO4)nn2)cc1	-150.4*
Cc1sc2c(c1C)CN(C(C)(C)C)CN2C(=O)c1ccccc1	-64.4*
COc1ccc(C(=O)Nc2ccc(C)cn2)c(OC)c1	115.5
COc1cccc2cc(CC(=O)c3ccc(C)cc3C)c(=O)oc12	-185.0*
SMILES	aSyn 5UTR act
C/C(=C\C(=O)c1ccc(Br)cc1)NCc1ccccc1	-112.8*
Cc1cc(NC(=O)c2ccccc2Cl)no1	-68.1*
Cc1c(C(=O)Nc2ccccc2)sc2nc[nH]c(=O)c12	-72.0*
O=C(Nc1ccc2c(c1)OCCO2)c1ccc(Br)cc1	-78.1*
CCOC(=O)c1ccc(NC(=O)N2CCCCC2)cc1	-91.9*
CCCN1CCC(=NNc2ccc(C(=O)O)cc2)CC1	-112.6*
CC(C)(C)C(=O)N1CCN(c2nc3ccccc3s2)CC1	-118.9*
CCOc1cc(CNCCc2ccc(S(N)(=O)=O)cc2)ccc1OCc1ccc(Cl)cc1	97.5
Cc1ccc(C2=NNC(C(O)C(O)C(O)C(O)CO)S2)cc1 (stereo not drawn)	-103.2*
Cc1cc(C)c(OCC(=O)Nc2cc(C(=O)O)cc(C(=O)O)c2)cc1C	-129.4*
Cc1c(C(=O)O)cnc2cc(-c3ccc(Cl)cc3)nn12	-70.7*
S=C(Nc1ccccc1)Nc1ccc(OCc2ccc(Cl)cc2Cl)cc1	96.3
c1ccc(Nc2nc3ccccc3o2)cc1	-188.7*
CC1CC1c1ccc(/C=C(\C#N)C(=O)Nc2ccccc2Cl)o1 (stereo not drawn)	-191.9*
